Test results: PubChem BioAssay AID1159580 (chemical genetic matrix, 2015)
The campaign covered roughly 5,500 compounds. About 2,000 (36%) were called active. Roughly 18% stayed inconclusive and do not appear here. Cut-off read from the data, not from the text of the source: active = normalized growth mostly below about 0.91 (no sharp cut-off); inconclusive = no clear call, values can overlap the other calls; inactive = mostly above about 0.92. The list shows a part of the results.

Experiment: chemical genetic growth profiling, strain panel (AID 1159580);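 note: tested at 20 µM; growth read once vehicle control cultures reached saturation at 30 °C; 1 = growth at the plate median or of vehicle wells; lower values mean less growth of the strain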
Conditions: growth OD

Measured: normalized growth

CC[C@H](C)C(=O)O[C@H]1C[C@@H](C)C=C2C=C[C@H](C)[C@H](CC[C@@H]3C[C@@H](O)CC(=O)O3)[C@H]21
inactive: S. cerevisiae deletion strains, locus YJR075W, strain HOC1, stronger effect = lower value 0.997 | S. cerevisiae deletion strains, locus YKL009W, strain mrt4, stronger effect = lower value 0.959 | S. cerevisiae deletion strains, locus YKL068W, stronger effect = lower value 0.988 | S. cerevisiae deletion strains, locus YKL085W, strain MDH1 (second series), stronger effect = lower value 0.993 | S. cerevisiae deletion strains, locus YKL085W, strain MDH1, stronger effect = lower value 0.993 | S. cerevisiae deletion strains, locus YKL160W, strain elf1, stronger effect = lower value 1 | S. cerevisiae deletion strains, locus YKL190W, strain CNB1, stronger effect = lower value 0.992 | S. cerevisiae deletion strains, locus YKR001C, strain vps1, stronger effect = lower value 0.986 | S. cerevisiae deletion strains, locus YKR026C, strain gcn3, stronger effect = lower value 0.999 | S. cerevisiae deletion strains, locus YKR091W, strain srl3, stronger effect = lower value 1 | S. cerevisiae deletion strains, locus YLL001W, strain dnm1, stronger effect = lower value 1.02 | S. cerevisiae deletion strains, locus YLL026W, stronger effect = lower value 1.01 | S. cerevisiae deletion strains, locus YLL041C, strain sdh2, stronger effect = lower value 1 | S. cerevisiae deletion strains, locus YLR027C, strain aat2, stronger effect = lower value 1.01 | S. cerevisiae deletion strains, locus YLR039C, strain RIC1, stronger effect = lower value 0.971 | S. cerevisiae deletion strains, locus YLR058C, strain SHM2, stronger effect = lower value 0.957 | S. cerevisiae deletion strains, locus YLR102C, strain apc9, stronger effect = lower value 0.994 | S. cerevisiae deletion strains, locus YLR113W, strain HOG1, stronger effect = lower value 1 | S. cerevisiae deletion strains, locus YLR221C, strain rsa3, stronger effect = lower value 1.01 | S. cerevisiae deletion strains, locus YLR258W, strain gsy2, stronger effect = lower value 1.01 | S. cerevisiae deletion strains, locus YLR262C, strain YPT6 (second series), stronger effect = lower value 1.11 | S. cerevisiae deletion strains, locus YLR262C, strain YPT6, stronger effect = lower value 0.916 | S. cerevisiae deletion strains, locus YLR268W, strain sec22, stronger effect = lower value 1.06 | S. cerevisiae deletion strains, locus YLR320W, strain mms22, stronger effect = lower value 0.992 | S. cerevisiae deletion strains, locus YLR330W, strain CHS5, stronger effect = lower value 0.969 | S. cerevisiae deletion strains, locus YLR342W, strain FKS1 (second series), stronger effect = lower value 0.968 | S. cerevisiae deletion strains, locus YLR342W, strain FKS1, stronger effect = lower value 1 | S. cerevisiae deletion strains, locus YLR357W, strain rsc2, stronger effect = lower value 0.908 | S. cerevisiae deletion strains, locus YLR370C, strain arc18, stronger effect = lower value 1.02 | S. cerevisiae deletion strains, locus YLR371W, strain rom2, stronger effect = lower value 0.982 | S. cerevisiae deletion strains, locus YLR384C, strain iki3, stronger effect = lower value 1.01 | S. cerevisiae deletion strains, locus YLR418C, strain cdc73, stronger effect = lower value 0.908 | S. cerevisiae deletion strains, locus YML016C, strain PPZ1, stronger effect = lower value 0.977 | S. cerevisiae deletion strains, locus YML032C, strain rad52, stronger effect = lower value 1.01 | S. cerevisiae deletion strains, locus YML120C, strain ndi1, stronger effect = lower value 1.01 | S. cerevisiae deletion strains, locus YML124C, strain tub3, stronger effect = lower value 0.98 | S. cerevisiae deletion strains, locus YMR058W, strain fet3, stronger effect = lower value 1 | S. cerevisiae deletion strains, locus YMR078C, strain ctf18, stronger effect = lower value 0.987 | S. cerevisiae deletion strains, locus YMR125W, strain sto1, stronger effect = lower value 0.984 | S. cerevisiae deletion strains, locus YMR129W, stronger effect = lower value 1.01 | S. cerevisiae deletion strains, locus YMR205C, strain PFK2, stronger effect = lower value 1 | S. cerevisiae deletion strains, locus YMR223W, strain ubp8, stronger effect = lower value 0.948 | S. cerevisiae deletion strains, locus YMR231W, strain pep5, stronger effect = lower value 0.998 | S. cerevisiae deletion strains, locus YMR263W, strain SAP30, stronger effect = lower value 0.987 | S. cerevisiae deletion strains, locus YMR307W, strain GAS1, stronger effect = lower value 0.984 | S. cerevisiae deletion strains, locus YNL067W, strain RPL9B, stronger effect = lower value 1.01 | S. cerevisiae deletion strains, locus YNL071W, strain lat1, stronger effect = lower value 1.01 | S. cerevisiae deletion strains, locus YNL128W, strain TEP1, stronger effect = lower value 0.97 | S. cerevisiae deletion strains, locus YNL153C, strain GIM3, stronger effect = lower value 1.02 | S. cerevisiae deletion strains, locus YNL183C, strain NPR1, stronger effect = lower value 0.939 | S. cerevisiae deletion strains, locus YNL209W, strain ssb2, stronger effect = lower value 1.01 | S. cerevisiae deletion strains, locus YNL233W, strain BNI4, stronger effect = lower value 1.01 | S. cerevisiae deletion strains, locus YNL248C, strain rpa49, stronger effect = lower value 1.01 | S. cerevisiae deletion strains, locus YNL250W, strain rad50, stronger effect = lower value 0.958 | S. cerevisiae deletion strains, locus YNL271C, strain bni1, stronger effect = lower value 0.994 | S. cerevisiae deletion strains, locus YNL298W, strain CLA4, stronger effect = lower value 0.99 | S. cerevisiae deletion strains, locus YNL307C, strain MCK1, stronger effect = lower value 0.948 | S. cerevisiae deletion strains, locus YNL322C, strain KRE1 (second series), stronger effect = lower value 1.02 | S. cerevisiae deletion strains, locus YNL322C, strain KRE1, stronger effect = lower value 0.986 | S. cerevisiae deletion strains, locus YNR049C, strain mso1, stronger effect = lower value 1.01 | S. cerevisiae deletion strains, locus YNR052C, strain pop2, stronger effect = lower value 0.999 | S. cerevisiae deletion strains, locus YOL006C, strain TOP1, stronger effect = lower value 0.953 | S. cerevisiae deletion strains, locus YOL012C, strain htz1 0.797 | S. cerevisiae deletion strains, locus YOL147C, strain pex11, stronger effect = lower value 0.986 | S. cerevisiae deletion strains, locus YOR001W, strain rrp6, stronger effect = lower value 1.02 | S. cerevisiae deletion strains, locus YOR061W, strain CKA2, stronger effect = lower value 0.964 | S. cerevisiae deletion strains, locus YOR069W, strain VPS5, stronger effect = lower value 0.981 | S. cerevisiae deletion strains, locus YOR070C, strain gyp1, stronger effect = lower value 1 | S. cerevisiae deletion strains, locus YOR080W, strain dia2, stronger effect = lower value 0.998 | S. cerevisiae deletion strains, locus YOR083W, strain WHI5, stronger effect = lower value 1 | S. cerevisiae deletion strains, locus YOR106W, strain vam3, stronger effect = lower value 0.99 | S. cerevisiae deletion strains, locus YOR136W, strain idh2, stronger effect = lower value 0.98 | S. cerevisiae deletion strains, locus YOR144C, strain elg1, stronger effect = lower value 0.993 | S. cerevisiae deletion strains, locus YOR184W, strain ser1, stronger effect = lower value 0.94 | S. cerevisiae deletion strains, locus YOR231W, strain MKK1, stronger effect = lower value 0.983 | S. cerevisiae deletion strains, locus YOR265W, strain rbl2, stronger effect = lower value 1.01 | S. cerevisiae deletion strains, locus YOR270C, strain vph1, stronger effect = lower value 0.881 | S. cerevisiae deletion strains, locus YOR290C, strain snf2, stronger effect = lower value 1.02 | S. cerevisiae deletion strains, locus YOR316C, strain cot1, stronger effect = lower value 0.993 | S. cerevisiae deletion strains, locus YPL051W, strain arl3, stronger effect = lower value 0.999 | S. cerevisiae deletion strains, locus YPL055C, strain LGE1, stronger effect = lower value 0.939 | S. cerevisiae deletion strains, locus YPL078C, strain atp4, stronger effect = lower value 1.01 | S. cerevisiae deletion strains, locus YPL106C, strain sse1, stronger effect = lower value 1.06 | S. cerevisiae deletion strains, locus YPL240C, strain hsp82, stronger effect = lower value 1.01 | S. cerevisiae deletion strains, locus YPL241C, strain CIN2, stronger effect = lower value 0.979 | S. cerevisiae deletion strains, locus YPL256C, strain CLN2, stronger effect = lower value 1.02 | S. cerevisiae deletion strains, locus YPR119W, strain clb2, stronger effect = lower value 0.986 | S. cerevisiae deletion strains, locus YPR141C, strain kar3, stronger effect = lower value 0.971 | S. cerevisiae deletion strains, locus YPR163C, strain tif3, stronger effect = lower value 0.995 | S. cerevisiae deletion strains, locus YPR167C, strain met16, stronger effect = lower value 0.99 | S. cerevisiae deletion strains, strain wtn01, stronger effect = lower value 1.01 | S. cerevisiae strains, strain wild type, stronger effect = lower value 0.963
